Bioassay records from PubChem BioAssay.
ATG4B inhibitor: blocks human ATG4B protease cleavage of LC3 substrate; inhibition, % at 8.33 µM; ATG4B cleavage of LC3-PLA2, NBD-HPC fluorescence, 1 h; actives 0.51% (n = 340,000); in the data active = inhibition above about 40%
Neddylation inh: cullin neddylation inhibition; P61081+Q13564; TR-FRET cullin neddylation, biochemical; inhibition, % at 25 µM; actives 0.58% (n = 360,000); in the data active = inhibition above about 36%
Target sequence (P61081 whole entry, looked up): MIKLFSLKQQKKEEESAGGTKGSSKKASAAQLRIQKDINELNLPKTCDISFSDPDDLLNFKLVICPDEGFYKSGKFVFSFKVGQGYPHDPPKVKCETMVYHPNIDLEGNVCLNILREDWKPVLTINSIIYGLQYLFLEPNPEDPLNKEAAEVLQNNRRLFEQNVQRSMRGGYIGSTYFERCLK
Target sequence (Q13564 whole entry, looked up): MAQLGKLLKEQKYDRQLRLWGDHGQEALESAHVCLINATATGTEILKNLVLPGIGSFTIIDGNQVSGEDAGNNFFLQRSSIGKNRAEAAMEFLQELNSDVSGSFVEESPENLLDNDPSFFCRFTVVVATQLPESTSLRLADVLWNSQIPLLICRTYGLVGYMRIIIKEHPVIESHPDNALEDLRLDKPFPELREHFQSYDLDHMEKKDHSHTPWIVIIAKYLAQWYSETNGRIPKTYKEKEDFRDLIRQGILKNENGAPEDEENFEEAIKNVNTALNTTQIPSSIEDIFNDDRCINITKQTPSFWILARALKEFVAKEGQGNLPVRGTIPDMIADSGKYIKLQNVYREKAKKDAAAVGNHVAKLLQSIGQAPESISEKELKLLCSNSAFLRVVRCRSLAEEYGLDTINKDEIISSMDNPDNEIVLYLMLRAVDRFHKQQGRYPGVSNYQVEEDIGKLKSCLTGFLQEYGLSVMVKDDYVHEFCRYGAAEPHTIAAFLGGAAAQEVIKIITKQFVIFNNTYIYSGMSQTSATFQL
SUMO1 PPI mod: alters human SUMO1 binding to SIM partners. inhibition, % at 20 µM. actives 0.33% (n = 360,000). SUMO1 binding to a labelled peptide, TR-FRET, 1 h. AID 602429; in the data active = inhibition above about 37%
Rin1 Abl inh: inhibitors of human Rin1-Abl protein interaction | inhibition, % at 7.35 µM | AID 588664 | actives 0.4% (n = 360,000) | P00519+Q13671 | TR-FRET Rin1/Abl binding, biochemical; in the data active = inhibition above about 5%, passing the limit was not always enough
Rin1-Abl confirm: confirmation of inhibitors of human Rin1-Abl interaction. TR-FRET Rin1-Abl binding, purified proteins. shares compounds with Rin1 Abl inh. inhibition, % at 7.35 µM. actives 49% (n = 1,300). AID 602124
GFP quencher: GFP fluorescence interference artifact; shares compounds with Rin1 Abl inh; inhibitors/quenchers counterscreen; inhibition, % at 6.75 µM; actives 8.5% (n = 1,300); AID 602125;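 also: ABL1-eGFP fusion protein alone without its partner RIN1-SBP; 0% = protein with vehicle and 100% = wells lacking protein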
GFP quench dose: quenches GFP in dose response, Rin1-Abl counter-screen; shares compounds with Rin1 Abl inh; GFP fluorescence interference/quenching counterscreen; IC50, µM; 230 tested, under 10 active; AID 602182; call rule not given here;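 also: ABL1-eGFP fusion protein alone without its RIN1 binding partner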
* marks the source's active call; other numbers are inactive results; nt = no result given. In the library only some 1.7% were active in any assay of this set; here they are far more common. Rule as the data show it, unless noted: active = inhibition above about 6.5%; inactive = the rest.

SMILES	ATG4B inhibitor	Neddylation inh	SUMO1 PPI mod	Rin1 Abl inh	Rin1-Abl confirm	GFP quencher	others
CS(=O)(=O)c1ccc(Cl)c(NC(=O)c2ccc3ccccc3c2)c1	-8	-16	-4	-5	nt	nt
CC1(Cc2ccc3c(c2)OCO3)C(=O)Nc2ccc(-c3cccc(C(F)(F)F)c3)cc21 (centres undefined)	nt	1	11	7.7*	-2	0
O=C(Cc1n[nH]c(=O)c2ccccc12)Nc1ccc(-c2nnc3n2CCCCC3)cc1	0	-6	1	6	nt	nt
CCCc1cc(N2CCOCC2)n2nc(C)c(-c3ccccc3)c2n1	0	nt	3	2	nt	nt
CCOC(=O)c1ccc(NC(=O)CSc2nncn2-c2cccnc2)cc1	-1	0	0	7.8*	2	-1
CCOC(=O)[C@]12CCCC=C1N(Cc1ccc3c(c1)OCO3)C(=O)[C@H](CC(=O)N1CCN(C(=O)C3CC3)CC1)C2	nt	3	2	nt	nt	nt
Cc1cc2cc(CNC(=O)Nc3cccc(Cl)c3)ccc2n1C	4	-112	-45	-1	nt	nt
CN1CCN(c2cc(-c3cc(O)c4ncccc4c3)ccn2)CC1	0	-9	-52	14*	17*	10.0*
O=C(Cn1[nH]c(=O)c2ccccc2c1=O)Nc1ccc(-c2nnc3n2CCCCC3)cc1	1	6	-1	12*	10*	0
Cc1cccc(NC(=O)C2CC(=O)OC23CCCCC3)c1 (centres undefined)	-2	5	-3	-3	nt	nt
CCCCn1nnnc1C(c1ccccc1)N1CCN(c2cccc(C(F)(F)F)n2)CC1 (centres undefined)	nt	13	0	nt	nt	nt
O=S(=O)(c1ccc2c(c1)oc1ccccc12)N1CCOCC1	-5	-7	-2	8.5*	-1	1
COc1cccc(CC(=O)Nc2cc(S(=O)(=O)N3CCCCC3)ccc2C)c1	-11	-24	-2	-1	nt	nt
O=C(Cc1cccc(NC(=O)C2CCN(C(=O)C3CC3)CC2)c1)Nc1cccc(C(=O)N2CCOCC2)c1	6	4	-2	2	nt	nt
CC(C)C[C@@H](CN)NC(=O)c1nc[nH]c1C(=O)N[C@@H](C)C(=O)CNC[C@H](C)NC(=O)c1nc[nH]c1C(=O)N[C@@H](CC(C)C)C(=O)O	4	-14	4	-2	nt	nt
CCCCCn1cnc2c(sc3nc4c(cc32)CSC(C)(C)C4)c1=O	-7	-57	2	2	nt	nt
O=C(CC1SCCNC1=O)Nc1cc(Cl)cc(Cl)c1 (centres undefined)	-4	-4	-2	11*	17*	0	GFP quench dose=>68
CC1(c2nnc(-c3ccncc3)o2)CC(c2ccc(F)cc2)=NO1 (centres undefined)	1	6	-4	43*	42*	-1	GFP quench dose=>68
O=C(O)c1cccc(NC2=C(N3CCOCC3)C(=O)c3ccccc3C2=O)c1	-1	-12	-15	7.2*	-7	-1
COc1ccc(OC)c(CN2CCN(S(=O)(=O)c3ccc(NC(C)=O)cc3)CC2)c1	-5	-2	-3	10*	1	0
CC1(c2nnc(-c3ccncc3)o2)CC(c2ccc([N+](=O)[O-])cc2)=NO1 (centres undefined)	2	-26	-33	18*	21*	0
CC(=O)c1ccc(N(CC(=O)NC2CCCC2)C(=O)c2ccc(C)s2)cc1	-5	-2	8	1	nt	nt
COc1ccc(NC(=O)CN(C)C(=O)c2ccc3c(c2)CC(c2ccccc2)OC3=O)cc1 (centres undefined)	nt	-5	-2	8.1*	-2	0
N#Cc1c(-c2ccc(F)cc2)c(-c2ccc(F)cc2)nn(CCO)c1=O	0	20	-34	0	nt	nt
CC1=NN(c2ccc(Cl)c(C(=O)O)c2)C(=O)C1	2	16	41*	7.2*	0	0
CC1(c2nnc(-c3ccc(Cl)cc3)o2)CC(c2ccc([N+](=O)[O-])cc2)=NO1 (centres undefined)	-2	-29	-8	-1	nt	nt
CC12CN3CC(C)(CN(C1)C3c1ccccc1Cl)C2O (centres undefined)	-3	-2	-2	-1	nt	nt
CC(C=NNc1ccc([N+](=O)[O-])cn1)=Cc1ccccc1	-1	6	-6	2	nt	nt
Cc1ccc(C(=O)N2CC(C)CC(C)C2)cc1NC1=NC2CS(=O)(=O)CC2S1 (centres undefined)	-4	-18	0	22*	26*	0	GFP quench dose=>68
